Measurements published in PubChem BioAssay (EPA / NIEHS).
Active and inactive are the calls of the source. The calls were made as follows: active = hit-call score of the fitted dose curve at least 0.9, where 1 is the maximum; inactive = score below 0.9.

Experiments:
[1] = ATG_GLI_CIS: Attagene CIS-FACTORIAL HepG2 Assay for human Zinc Finger Protein GLI1 (AID 2282945); conditions: HepG2, Attagene cis-factorial reporter mRNA, GLI element; actives raise or lower the signal
In short: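 Transiently transfected HepG2 cells report endogenous transcription factor activity via cis-element-driven reporter units. After 24 h compound exposure, reporter mRNA was measured by RT-PCR with capillary electrophoresis; bidirectional fitting against DMSO baseline.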

[2] = ATG_GRE_CIS: Attagene CIS-FACTORIAL HepG2 Assay for human Glucocorticoid Response Elements (GRE) (AID 2282947); conditions: HepG2 GRE cis-reporter, Attagene multiplex mRNA; actives raise or lower the signal
In short: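 Fluorescence intensity of reporter-specific cDNA fragments, separated by capillary electrophoresis, provides the signal. Constructs carry cis-regulating promoters in transiently transfected HepG2 liver cells; 24 h incubation; fitting is bidirectional against DMSO.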

[3] = ATG_M_32_CIS: Attagene CIS-FACTORIAL HepG2 Assay for M32 Transcription Factor (Internal Marker) (AID 2282949); conditions: HepG2 Attagene cis-factorial M32 reporter, mRNA; actives raise or lower the signal;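 also: background control marker of the multiplexed CIS panel rather than a real target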
In short: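 HepG2 human liver cells transiently transfected with cis-promoter-driven multiple reporter transcription units, dosed 24 h. Reporter mRNA quantified by RT-PCR, FAM-labelled primer extension, HpaI digest and capillary electrophoresis; bidirectional fit versus DMSO baseline.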

[4] = ATG_M_06_CIS: Attagene CIS-FACTORIAL HepG2 Assay for M06 Transcription Factor (Internal Marker) (AID 2282950); conditions: HepG2 Attagene CIS-FACTORIAL M06 internal marker reporter; actives raise or lower the signal
In short: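 Internal background marker within multiplexed cis-reporter HepG2 system. Cells transiently transfected, dosed 24 h; reporter mRNA measured by RT-PCR, HpaI digestion and capillary electrophoresis. Bidirectional fit relative to DMSO.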

[5] = biological target: Hypoxia-inducible factor 1-alpha (Homo sapiens) (UniProt Q16665); assay: ATG_HIF1a_CIS: Attagene CIS-FACTORIAL HepG2 Assay for human Hypoxia Inducible Factor 1 (HIF1A) (AID 2282951); conditions: HepG2 Attagene cis-factorial HIF1a reporter transcription; actives raise or lower the signal
In short: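 Transient MRTU transfection of human HepG2 liver cells, 24 h compound treatment, then total RNA isolation, oligo(dT) reverse transcription, PCR amplification, fluorescent labelling and capillary electrophoresis of reporter fragments. Gain or loss relative to DMSO.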

[6] = biological target: Hepatocyte nuclear factor 6 (Homo sapiens) (UniProt Q9UBC0); assay: ATG_HNF6_CIS: Attagene CIS-FACTORIAL HepG2 Assay for human Hepatocyte Nuclear Factor 6 (HNF6) (AID 2282952); conditions: HepG2 Attagene cis-factorial HNF6 reporter transcription; actives raise or lower the signal
In short: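 Using cis-element reporters in HepG2 liver cells, the assay tracks endogenous factor-driven transcription 24 h post-dosing. Signal comes from 6-FAM-labelled, HpaI-digested RT-PCR fragments, with gain or loss scored against DMSO.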

[7] = biological target: Heat shock factor protein 1 (Homo sapiens) (UniProt Q00613); assay: ATG_HSE_CIS: Attagene CIS-FACTORIAL HepG2 Assay for human Heat Shock Transcription Factor 1 (HSE) (AID 2282953); conditions: HepG2 HSE cis-reporter, Attagene RNA transcription; actives raise or lower the signal
In short: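 HepG2 cells transfected with cis-promoter reporter units sensing endogenous transcription factor activity; reporter mRNA quantified 24 h post-dose by RT-PCR and capillary electrophoresis of 6-FAM-labelled products. Bidirectional fitting against DMSO.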

[8] = ATG_MRE_CIS: Attagene CIS-FACTORIAL HepG2 Assay for human Metal Responsive Element (MRE) (AID 2282954); conditions: HepG2 MRE cis-reporter transcription, Attagene multiplex; actives raise or lower the signal
In short: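 Measured here is mRNA induction from an MRE cis-element reporter in HepG2 after 24 h, quantified by fluorescence of labelled RT-PCR products on capillary electrophoresis; gain- and loss-of-signal fits use DMSO as baseline.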

[9] = ATG_PBREM_CIS: Attagene CIS-FACTORIAL HepG2 Assay for human Phenobarbital-responsive Enhancer Module (PBREM) (AID 2282955); conditions: HepG2 PBREM cis-reporter, Attagene multiplexed transcription; actives raise or lower the signal
In short: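 Endogenous transcription factors in human liver HepG2 cells drive a PBREM cis-element reporter, whose transcript level after 24 h treatment is quantified by RT-PCR with capillary electrophoresis; activity fitted in both directions against DMSO.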

[10] = ATG_PXRE_CIS: Attagene CIS-FACTORIAL HepG2 Assay for human Pregnane X Receptor Element (PXRE) (AID 2282957); conditions: HepG2 Attagene CIS-FACTORIAL PXRE reporter, mRNA; actives raise or lower the signal
In short: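 Using HepG2 transfected with multiple reporter transcription units, endogenous factor-driven transcription was scored as reporter mRNA after 24 h exposure.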

[11] = ATG_RORE_CIS: Attagene CIS-FACTORIAL HepG2 Assay for human RAR-related Orphan Receptor Element (RORE) (AID 2282959); conditions: HepG2 Attagene cis-factorial RORE reporter, mRNA; actives raise or lower the signal
In short: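 Transient MRTU transfection of human HepG2 liver cells (FuGene 6); 24 h compound exposure; TriZol RNA, oligo(dT) RT, PCR, FAM labeling, HpaI cut, CE fragment analysis. DMSO = negative control/baseline.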

[12] = ATG_Sox_CIS: Attagene CIS-FACTORIAL HepG2 Assay for human SRY-box transcription factor (SOX) (AID 2282960); conditions: HepG2 Attagene cis-factorial SOX reporter, mRNA; actives raise or lower the signal
In short: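 Endogenous factor activity in human liver HepG2 cells carrying transfected cis-regulated reporter units. RNA taken 24 h post-dose, reverse-transcribed, PCR-amplified and sized by capillary electrophoresis. Gain or loss of signal fitted relative to DMSO.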

[13] = biological target: Transcription factor Sp1 (Homo sapiens) (UniProt P08047); assay: ATG_Sp1_CIS: Attagene CIS-FACTORIAL HepG2 Assay for human Specificity Protein 1 (Sp1) (AID 2282961); conditions: HepG2 Sp1 cis-reporter transcription, actives raise or lower the signal
In short: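 Transient MRTU-transfected HepG2, 24 h compound exposure. Total RNA → oligo(dT) RT → PCR of reporter → 6-FAM primer extension → HpaI digest → CE. Endpoint fitted both directions vs DMSO.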

[14] = biological target: Signal transducer and activator of transcription 3 (Homo sapiens) (UniProt P40763); assay: ATG_STAT3_CIS: Attagene CIS-FACTORIAL HepG2 Assay for human Signal Transducer and Activator of Transcription 3 (STAT3) (AID 2282963); conditions: HepG2, Attagene cis-factorial STAT3 reporter transcription; actives raise or lower the signal
In short: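 Fluorescence intensity of 6-FAM-labelled reporter fragments, separated by capillary electrophoresis after RT-PCR, gave the signal. Cells were HepG2 transfected with cis-element reporter units and treated 24 h; fitting was bidirectional relative to DMSO.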

[15] = ATG_ISRE_CIS: Attagene CIS-FACTORIAL HepG2 Assay for human Interferon Regulatory Factor 1 (IRF1) binding to an Interferon-Stimulated Response Element (ISRE) (AID 2282948); conditions: HepG2 ISRE cis-reporter (Attagene), mRNA transcription readout; actives raise or lower the signal
In short: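 Uses HepG2 liver cells transfected with cis-regulated reporters and measures mRNA 24 h post-dosing through RT-PCR, primer-extension labelling and capillary electrophoresis, with DMSO as negative control.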

[16] = biological target: Paired box protein Pax-6 (Homo sapiens) (UniProt P26367); assay: ATG_Pax6_CIS: Attagene CIS-FACTORIAL HepG2 Assay for human Paired Box 6 (PAX6) (AID 2282956); conditions: HepG2 CIS-FACTORIAL PAX6 reporter transcription, RNA readout; actives raise or lower the signal
In short: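 DMSO-referenced bidirectional fits of reporter mRNA fluorescence; HepG2 with transient cis-promoter MRTUs, 24 h post-dose, RT-PCR plus capillary electrophoresis detection.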

[17] = ATG_SREBP_CIS: Attagene CIS-FACTORIAL HepG2 Assay for human Sterol Regulatory Element Binding (SREBP) (AID 2282962); conditions: HepG2 Attagene cis-factorial SREBP reporter, mRNA; actives raise or lower the signal
In short: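 In this cis-format assay, HepG2 liver cells express reporters controlled by promoter elements responsive to native transcription factors. Exposure lasts 24 h; reporter mRNA fluorescence from capillary electrophoresis gives the signal, fitted bidirectionally against DMSO.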

[18] = ATG_TA_CIS: Attagene CIS-FACTORIAL HepG2 Assay for human TA Basal Promoter (AID 2282964); conditions: HepG2 Attagene CIS-factorial TA basal promoter reporter; actives raise or lower the signal
In short: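 HepG2 cells transiently transfected with multiple reporter units under cis promoter elements, reporting endogenous transcription factor activity; this endpoint tracks the TA basal promoter as background control. Reporter mRNA after 24 h dosing measured by RT-PCR/capillary electrophoresis; bidirectional fits versus DMSO.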

[19] = ATG_PPRE_CIS: Attagene CIS-FACTORIAL HepG2 Assay for human Peroxisome Proliferator-activated Response Element (PPRE) (AID 2282958); conditions: HepG2 PPRE cis-element reporter, Attagene transcription factor profiling; actives raise or lower the signal
In short: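 HepG2, transient MRTU transfection (cis promoter elements, endogenous TFs). 24 h dosing. RNA → oligo(dT) RT → PCR → 6-FAM primer extension → HpaI digest → CE. Bidirectional fit vs DMSO.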

Measured: AC50

Signal transducer and activator of transcription 3 (Homo sapiens), sequence (P40763 whole entry, looked up, the tested form may be a part): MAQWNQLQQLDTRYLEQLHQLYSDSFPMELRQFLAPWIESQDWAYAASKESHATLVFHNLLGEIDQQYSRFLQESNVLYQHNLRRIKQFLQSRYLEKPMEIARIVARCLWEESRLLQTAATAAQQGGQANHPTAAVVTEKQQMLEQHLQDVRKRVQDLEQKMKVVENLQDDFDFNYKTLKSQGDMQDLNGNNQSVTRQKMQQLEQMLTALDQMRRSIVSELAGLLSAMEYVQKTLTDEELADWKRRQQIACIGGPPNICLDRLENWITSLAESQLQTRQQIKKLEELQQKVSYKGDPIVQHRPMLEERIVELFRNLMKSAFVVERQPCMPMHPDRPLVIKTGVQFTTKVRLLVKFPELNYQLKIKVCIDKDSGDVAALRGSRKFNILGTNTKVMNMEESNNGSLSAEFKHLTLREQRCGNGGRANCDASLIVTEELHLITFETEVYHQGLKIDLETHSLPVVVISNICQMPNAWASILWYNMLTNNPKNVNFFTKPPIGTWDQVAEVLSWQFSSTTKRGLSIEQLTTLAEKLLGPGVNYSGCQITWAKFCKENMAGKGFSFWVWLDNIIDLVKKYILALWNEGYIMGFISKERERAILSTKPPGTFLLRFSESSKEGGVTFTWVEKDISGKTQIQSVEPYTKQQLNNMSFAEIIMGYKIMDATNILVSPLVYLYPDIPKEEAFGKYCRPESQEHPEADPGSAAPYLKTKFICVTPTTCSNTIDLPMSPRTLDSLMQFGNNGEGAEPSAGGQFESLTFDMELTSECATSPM
Hypoxia-inducible factor 1-alpha (Homo sapiens), sequence (Q16665 whole entry, looked up, the tested form may be a part): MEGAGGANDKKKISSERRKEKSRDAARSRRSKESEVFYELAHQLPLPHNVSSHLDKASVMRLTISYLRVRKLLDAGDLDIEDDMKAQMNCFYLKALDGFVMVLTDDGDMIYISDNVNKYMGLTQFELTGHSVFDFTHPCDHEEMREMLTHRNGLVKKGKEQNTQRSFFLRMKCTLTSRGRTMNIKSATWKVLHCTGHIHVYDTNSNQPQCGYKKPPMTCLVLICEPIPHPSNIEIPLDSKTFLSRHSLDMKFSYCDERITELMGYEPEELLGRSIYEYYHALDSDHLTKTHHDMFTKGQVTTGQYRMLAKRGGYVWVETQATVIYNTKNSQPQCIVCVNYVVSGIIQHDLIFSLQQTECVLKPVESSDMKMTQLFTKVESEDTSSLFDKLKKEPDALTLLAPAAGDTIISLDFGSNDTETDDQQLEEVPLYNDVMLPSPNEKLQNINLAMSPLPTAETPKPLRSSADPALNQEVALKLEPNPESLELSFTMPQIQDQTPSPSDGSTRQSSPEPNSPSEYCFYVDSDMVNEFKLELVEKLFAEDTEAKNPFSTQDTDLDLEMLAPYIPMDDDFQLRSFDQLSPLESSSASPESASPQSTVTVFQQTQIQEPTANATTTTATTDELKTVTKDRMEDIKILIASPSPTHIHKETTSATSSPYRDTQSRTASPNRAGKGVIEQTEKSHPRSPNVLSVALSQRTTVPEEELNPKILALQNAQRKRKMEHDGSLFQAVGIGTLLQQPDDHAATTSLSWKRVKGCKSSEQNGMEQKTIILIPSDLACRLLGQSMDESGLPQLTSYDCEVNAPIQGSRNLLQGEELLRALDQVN
Heat shock factor protein 1 (Homo sapiens), sequence (Q00613 whole entry, looked up): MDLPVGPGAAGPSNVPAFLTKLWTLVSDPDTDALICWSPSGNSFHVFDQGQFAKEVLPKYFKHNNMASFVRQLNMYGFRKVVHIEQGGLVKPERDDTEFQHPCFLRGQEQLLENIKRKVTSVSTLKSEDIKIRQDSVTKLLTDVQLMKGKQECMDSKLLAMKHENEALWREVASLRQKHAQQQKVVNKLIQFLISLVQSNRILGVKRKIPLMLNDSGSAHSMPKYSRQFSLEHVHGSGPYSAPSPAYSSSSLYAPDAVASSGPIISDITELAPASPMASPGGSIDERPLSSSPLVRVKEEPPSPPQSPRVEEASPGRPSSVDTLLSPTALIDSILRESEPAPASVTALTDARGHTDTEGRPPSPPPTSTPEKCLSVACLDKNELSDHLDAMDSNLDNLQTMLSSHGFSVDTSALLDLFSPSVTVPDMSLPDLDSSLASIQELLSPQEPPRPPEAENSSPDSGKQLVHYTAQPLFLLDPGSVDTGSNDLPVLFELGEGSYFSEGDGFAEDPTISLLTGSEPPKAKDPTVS
Hepatocyte nuclear factor 6 (Homo sapiens), sequence (Q9UBC0 whole entry, looked up, the tested form may be a part): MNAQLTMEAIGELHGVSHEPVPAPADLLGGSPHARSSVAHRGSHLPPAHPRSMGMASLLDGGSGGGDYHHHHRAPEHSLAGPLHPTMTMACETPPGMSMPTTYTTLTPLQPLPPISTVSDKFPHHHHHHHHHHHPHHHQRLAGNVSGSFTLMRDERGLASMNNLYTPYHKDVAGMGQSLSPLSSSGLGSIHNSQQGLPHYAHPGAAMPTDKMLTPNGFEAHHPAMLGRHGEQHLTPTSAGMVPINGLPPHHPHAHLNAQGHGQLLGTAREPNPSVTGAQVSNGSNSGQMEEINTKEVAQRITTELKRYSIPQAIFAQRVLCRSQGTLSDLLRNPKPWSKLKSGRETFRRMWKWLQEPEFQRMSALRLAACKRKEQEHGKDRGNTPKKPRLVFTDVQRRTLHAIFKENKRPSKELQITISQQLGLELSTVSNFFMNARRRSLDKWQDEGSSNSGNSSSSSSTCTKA
Paired box protein Pax-6 (Homo sapiens), sequence (P26367 whole entry, looked up): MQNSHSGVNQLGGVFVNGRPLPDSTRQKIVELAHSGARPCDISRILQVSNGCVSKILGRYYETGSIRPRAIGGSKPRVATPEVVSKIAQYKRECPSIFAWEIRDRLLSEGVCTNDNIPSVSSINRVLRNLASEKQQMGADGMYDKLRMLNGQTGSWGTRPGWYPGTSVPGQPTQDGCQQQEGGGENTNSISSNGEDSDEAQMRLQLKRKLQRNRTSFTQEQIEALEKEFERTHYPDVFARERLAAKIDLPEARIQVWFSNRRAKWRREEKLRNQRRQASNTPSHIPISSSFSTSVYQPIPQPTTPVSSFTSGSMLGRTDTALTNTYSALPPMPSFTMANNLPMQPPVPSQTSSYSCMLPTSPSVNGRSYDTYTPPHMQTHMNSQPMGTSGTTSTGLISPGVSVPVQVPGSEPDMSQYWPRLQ
Transcription factor Sp1 (Homo sapiens), sequence (P08047 whole entry, looked up): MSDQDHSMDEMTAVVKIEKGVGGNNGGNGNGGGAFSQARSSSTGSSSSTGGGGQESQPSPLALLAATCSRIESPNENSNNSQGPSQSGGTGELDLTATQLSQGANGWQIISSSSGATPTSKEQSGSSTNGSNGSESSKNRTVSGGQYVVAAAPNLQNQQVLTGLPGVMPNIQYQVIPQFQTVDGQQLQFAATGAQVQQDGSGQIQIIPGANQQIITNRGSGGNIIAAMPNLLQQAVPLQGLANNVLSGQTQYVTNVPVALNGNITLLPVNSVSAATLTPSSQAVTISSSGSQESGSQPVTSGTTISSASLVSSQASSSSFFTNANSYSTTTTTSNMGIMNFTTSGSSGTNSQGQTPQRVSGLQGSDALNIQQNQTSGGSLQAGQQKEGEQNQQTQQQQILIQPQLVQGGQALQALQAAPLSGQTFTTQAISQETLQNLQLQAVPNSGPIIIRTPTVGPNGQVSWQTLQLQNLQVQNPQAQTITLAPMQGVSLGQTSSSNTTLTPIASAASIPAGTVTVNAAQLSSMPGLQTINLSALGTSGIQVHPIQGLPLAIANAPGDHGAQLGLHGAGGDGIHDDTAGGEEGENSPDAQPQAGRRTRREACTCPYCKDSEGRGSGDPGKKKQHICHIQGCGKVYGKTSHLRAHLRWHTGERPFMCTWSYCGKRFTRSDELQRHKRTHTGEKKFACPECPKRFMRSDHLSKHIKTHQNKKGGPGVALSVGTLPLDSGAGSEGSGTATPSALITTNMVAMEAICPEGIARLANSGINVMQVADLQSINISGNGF

CC1(C)[C@H](C=C(Cl)Cl)[C@H]1C(=O)OCc1cccc(Oc2ccccc2)c1
active: [10] 3.1 µM
not listed: [15] | [16] | [17] | [18] | [19]
inactive: all other assays above

Nc1ccc(O)c(N)c1
not listed: [3] | [7] | [9] | [18] | [19]
inactive: all other assays above

[Na+]
not listed: [3] | [11] | [17] | [19]
inactive: all other assays above

CNC(=C[N+](=O)[O-])NCCSCc1ccc(CN(C)C)o1
not listed: [5] | [6] | [7] | [9] | [15] | [17]
inactive: all other assays above

CCCCOCCOCCOCCO
not listed: [2]
inactive: all other assays above

Cc1ccc(C(C)(C)O)cc1
not listed: [15] | [17]
inactive: all other assays above

CC1(C)CC(N)CC(C)(CN)C1 (stereo not drawn)
not listed: [3] | [7] | [9] | [10]
inactive: all other assays above

CCCCOCCOCCO
not listed: [3] | [7] | [9] | [17] | [19]
inactive: all other assays above

CC(=O)c1ccc(C)cc1
not listed: [3] | [15]
inactive: all other assays above

CC(=O)CCC(=O)O
active: [10] 63.8 µM
not listed: [3] | [7] | [18] | [19]
inactive: all other assays above

CCCCCCC(C)O (stereo not drawn)
not listed: [3] | [9] | [17]
inactive: all other assays above

O=C(O)c1cc2ccccc2cc1O
active: [10] 54.4 µM | [19] 52 µM
not listed: [3] | [7]
inactive: all other assays above

CCCCCCCCCCOC(=O)c1ccccc1C(=O)OCCCCCCCC
active: [10] 3.87 µM
not listed: [15]
inactive: all other assays above

O=C(O)C1=NN(c2ccc(S(=O)(=O)O)cc2)C(=O)C1
active: [10] 45.8 µM
not listed: [9] | [15]
inactive: all other assays above

CCO[Si](CC)(OCC)OCC
active: [10] 2.33 µM
not listed: [2] | [19]
inactive: all other assays above

CC(C)(O)C(=O)c1ccc(OCCO)cc1
not listed: [3] | [9] | [16]
inactive: all other assays above

CC(C)(CO)CO
not listed: [3] | [9] | [19]
inactive: all other assays above

[Cu+]
active: [8] 1.09 µM
not listed: [3] | [9] | [11] | [17] | [19]
inactive: all other assays above
